Hit rate of the full screen: of about 2,300 compounds, about 1,400 (61%) were called active. Not shown: some 29% with an inconclusive outcome. Calls follow the shape of the dose curve; as a rule, active = well fitted inhibition curve with a large enough effect; inconclusive = small, poorly fitted or top-dose-only effect, or effect the other way; inactive = no such curve, though single readings can be large or run the other way. So high a share suggests a set chosen from earlier hits. This is one part of the list.
Test: Confirmation screen for delayed death inhibitors of the malarial parasite plastid, 96 hour incubation; also: nearly all actives have a fitted effect of over 60% in size
Conditions: P. falciparum luciferase growth in erythrocytes; series mostly up to 28.7 µM
Source text: The goal of this screen is to discover new antimalarial compounds that act by inhibiting the development of the apicoplast in the malarial parasite Plasmodium falciparum. The biochemical processes that make this organelle essential for erythrocytic stage parasites are not well understood. However, antibiotics, such as azithromycin and tetracycline, which target the apicoplast translational machinery, have a potent antimalarial effect. […] We have developed a cell-based assay that measures parasite growth based on the expression of an integrated copy of a firefly luciferase reporter. To detect small molecules that cause this "delayed death phenotype, erythrocytes infected with the luciferase-expressing parasites were incubated with compounds for either one or two generations, corresponding to 48 and 96 hours, respectively. Compounds that inhibit parasite growth in the second generation, but not the first, should be enriched in antimalarials that target the apicoplast. Growth inhibition is detected by a decrease in luciferase activity. MLPCN Grant: R21 NS059500 Assay Provider: David Fidock and Eric Ekland, Columbia University Keywords: NIH Roadmap, MLPCN, MLI, MLSMR, qHTS, NCGC, qHTS, malaria, luciferase, viability
Four microliters of culture medium (RPMI 1640 with 0.5% w/v Albumax (GIBCO), 24 mM sodium bicarbonate and 10 ug/mL gentamycin) were dispensed by a Multi-drop Combi into white solid 1536-well plates (Grenier) and 23 nL compound was added by a pin tool. Four microliters of infected erythrocytes (2% hematocrit, 0.1% parasitemia final concentration) in culture medium were dispensed and the plates incubated for 96 hours at 37 C in 5% CO2. Two microliters of luciferase detection reagent was added and luminescence was detected by a ViewLux (PerkinElmer) reader
Potency is read from the fitted curve at half-maximal effect.

SMILES	Potency
CC(=O)N1/C(=C/c2ccc(N(C)C)cc2)C(=O)c2ccccc21	0.282 µM (active)
O=C(NCc1cccnc1)c1ccc(Cl)c(S(=O)(=O)N2CCOCC2)c1	11.2 µM (active)
COc1ccc(NC(=O)Cc2ccc(Cl)cc2)cc1S(=O)(=O)N1CCCCC1	14.1 µM (active)
COc1ccc(N(CC(=O)NCCSCc2ccc(C)cc2)S(=O)(=O)c2ccccc2)cc1	12.6 µM (active)
O=C(O)CCn1c(-c2ccccc2)cc2c1CCCC2=O	inactive
Cc1ccc(/C=C/C(=O)NC(C)c2ccccc2)cc1 (stereo not drawn)	11.2 µM (active)
O=C(N/N=C/c1ccc([N+](=O)[O-])cc1)c1cccc(N2CCCC2=O)c1	10 µM (active)
CC1CCCN(c2ccc(F)cc2N)C1 (stereo not drawn)	8.91 µM (active)
COc1ccc(CN(CCC(c2ccccc2)c2ccco2)C(=O)c2ccco2)cc1 (stereo not drawn)	8.91 µM (active)
Cc1ccc(OCCn2cc(C(=S)N3CCCC3)c3ccccc32)cc1C	14.1 µM (active)
N#Cc1ccccc1S(=O)(=O)N1CCC(C(=O)NCc2ccccc2CN2CCCC2)CC1	14.1 µM (active)
Cc1ccc2c(CN(C)Cc3cccc(F)c3)cc(=O)oc2c1C	12.6 µM (active)
Cc1nn(C(C)C(=O)NCCC2=CCCCC2)c(=O)c2nn(-c3ccccc3)c(C)c12 (stereo not drawn)	11.2 µM (active)
COc1ccccc1N1CCN(CCC(=O)Nc2ccc(F)cc2)CC1	12.6 µM (active)
COC(=O)COc1ccc(S(=O)(=O)NCCC2=CCCCC2)cc1Cl	inactive
O=C(NCCN1CCN(c2ccc([N+](=O)[O-])cc2)CC1)NCc1ccccc1	12.6 µM (active)
CCc1nn2c(=O)cc(COc3cccc(NC(=O)c4ccco4)c3)nc2s1	10 µM (active)
CCCNC(=O)c1nnsc1S(=O)(=O)c1ccc(Cl)cc1	inactive
CC1=NCCN1CCNC(=O)Nc1ccc(F)cc1	inactive
Oc1ccc(Cl)cc1CNc1cnc2ccccc2c1	11.2 µM (active)

SMILES	Potency
COC(=O)c1ccc(CNCC(=O)Nc2ccc(C(=O)OC)cc2)cc1	inactive
CCOc1ccccc1CNC(=O)c1cc2oc3ccccc3c2n1C	12.6 µM (active)
CCOc1ccccc1C1N=C(c2ccc(OC)cc2)CC(c2ccccc2O)N1 (stereo not drawn)	12.6 µM (active)
CCOC(=O)c1c(C)sc2c1N(C(=O)CCl)c1cc(Cl)ccc1S2	2 µM (active)
C=CCNC(=O)c1onc(CSc2cccc(C)c2)c1C(=O)O	inactive
Cc1ccc(-c2cc(C(=O)N/N=C/C=C/c3ccco3)c3ccccc3n2)cc1C	14.1 µM (active)
O=C(C[C@@H]1C/C=C\CC[C@@H](Cc2ccc(F)cc2)C(=O)OC[C@@H]2CCCN2C1=O)NCCO	10 µM (active)
CCOC(=O)c1ccc(NC(=O)c2c(Cl)cc(C)nc2C)cc1	12.6 µM (active)
CCCOc1cc(NCc2ccccc2)c2ncn(C(C)C)c2c1	2.82 µM (active)
O=C(CCCN1C(=O)/C(=C\c2cccs2)SC1=S)Nc1ccc(O)cc1	3.98 µM (active)
O=C(c1ccco1)N1CCN(C(=O)C2CCCc3c2[nH]c2ccc(Cl)cc32)CC1 (stereo not drawn)	12.6 µM (active)
C[N+]1(CCCCSc2ccc(O)cc2)CCCCC1	4.47 µM (active)
O=C(/C=C/c1ccccc1)/C=C/c1ccccc1	2.51 µM (active)
C#CCOCCOCCOCCNc1nc(N2CCN(C(=O)Cn3cc(CCCCN)nn3)CC2)nc(N2CCN(C(=O)[C@H](C)n3cc(CCCN=C(N)N)nn3)CC2)n1	1 µM (active)
CN1C[C@@H]2C[C@H]1CN2c1cc2c(cc1F)c(=O)c(C(=O)O)cn2C1CC1	2 µM (active)
CC(C)(C(=O)N[C@H](CO)c1ccccc1)C(=O)N[C@H](CO)c1ccccc1	inactive
C/C=C(\C)C(=O)NCCN1C2=NC[C@H](Cc3ccccc3)N2C[C@H]1Cc1ccc(O)cc1	3.55 µM (active)
CC(C)(C)c1ccc(C(O)CCCN2CCC(C(O)(c3ccccc3)c3ccccc3)CC2)cc1 (stereo not drawn)	11.2 µM (active)
CCOC(=O)C(Cc1ccccc1)C(=O)Nc1cccc2ccccc12 (stereo not drawn)	5.01 µM (active)
NC(=O)CC(NC(=O)Cc1ccc(Br)cc1)c1ccc(NC2CC3CCC2C3)c([N+](=O)[O-])c1 (stereo not drawn)	12.6 µM (active)

SMILES	Potency
Cc1c(OCC(=O)NCC(O)c2ccccc2)ccc2c3c(c(=O)oc12)CCC3 (stereo not drawn)	10 µM (active)
COc1ccc(NC(=O)CSc2ccc(-c3ccco3)nn2)c(OC)c1	11.2 µM (active)
Cc1onc(-c2c(Cl)cccc2Cl)c1C(=O)Nc1nc(C(C)(C)C)cs1	6.31 µM (active)
CCOC(=O)C1CCN(C(=O)C(=O)Nc2ccc3nc4n(c(=O)c3c2)CCCCC4)CC1	7.08 µM (active)
CCNc1ccc(Br)cc(C(=O)/C=C/c2c(Cl)cccc2Cl)c1=O	7.08 µM (active)
CSc1c(CC(=O)Nc2ccccc2)n(C)c2ccccc12	8.91 µM (active)
CCC(=O)Nc1ccc2c(c1)ncn2-c1ccccc1OC	11.2 µM (active)
COCCn1c(SCc2csc(-c3ccccc3)n2)nc2ccccc21	12.6 µM (active)
COc1cc(/C=C/C(=O)NC(=O)c2ccccc2O)ccc1OC(C)=O	8.91 µM (active)
O=C(NCc1cccnc1)c1ccc(NS(=O)(=O)c2ccccc2)cc1	7.08 µM (active)
O=C(CSc1nc2ccccc2c(=O)[nH]1)Nc1cccc([N+](=O)[O-])c1	14.1 µM (active)
CN(Cc1cccc(Cl)c1Cl)C(=O)c1ccc(NC(=O)CC#N)cc1	4.47 µM (active)
CCCCNC(=O)c1onc(CSc2cccc3ccccc23)c1C(=O)O	inactive
CCn1c(=O)cc(C(=O)OC)sc1=Nc1ccc(F)c(F)c1	inactive
COc1ccc(OCCOc2ccc(S(=O)(=O)N3CCCC3)cc2C(N)=O)cc1	10 µM (active)
CCCOc1ccc(/C=C/C(=O)NC2CCCCC2)cc1OC	15.8 µM (active)
Cc1ccc(C)c(N(CC(=O)Nc2cc(Cl)ccc2Oc2ccccc2)S(C)(=O)=O)c1	8.91 µM (active)
COc1ccc(/C=C2\CCC/C(=C\C=N\N(C)C)C2=O)cc1	12.6 µM (active)

Reference: PubChem BioAssay AID504848 (National Center for Advancing Translational Sciences (NCATS), 2011)
